Neddylation inh – inhibitors of cullin neddylation, primary screen, biochemical, TR-FRET, uHTS, NAE and Ubc12; calls only at 25 µM; 360,000 tested, 0.58% active; AID 651699, 2012; in the data active means inhibition above about 36%
Target sequence (P61081 whole entry, looked up): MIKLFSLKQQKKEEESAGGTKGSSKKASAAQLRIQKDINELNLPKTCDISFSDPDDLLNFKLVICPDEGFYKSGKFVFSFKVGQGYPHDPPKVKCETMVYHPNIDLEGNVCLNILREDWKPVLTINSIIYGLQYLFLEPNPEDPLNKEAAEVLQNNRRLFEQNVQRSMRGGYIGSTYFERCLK
Target sequence (Q13564 whole entry, looked up): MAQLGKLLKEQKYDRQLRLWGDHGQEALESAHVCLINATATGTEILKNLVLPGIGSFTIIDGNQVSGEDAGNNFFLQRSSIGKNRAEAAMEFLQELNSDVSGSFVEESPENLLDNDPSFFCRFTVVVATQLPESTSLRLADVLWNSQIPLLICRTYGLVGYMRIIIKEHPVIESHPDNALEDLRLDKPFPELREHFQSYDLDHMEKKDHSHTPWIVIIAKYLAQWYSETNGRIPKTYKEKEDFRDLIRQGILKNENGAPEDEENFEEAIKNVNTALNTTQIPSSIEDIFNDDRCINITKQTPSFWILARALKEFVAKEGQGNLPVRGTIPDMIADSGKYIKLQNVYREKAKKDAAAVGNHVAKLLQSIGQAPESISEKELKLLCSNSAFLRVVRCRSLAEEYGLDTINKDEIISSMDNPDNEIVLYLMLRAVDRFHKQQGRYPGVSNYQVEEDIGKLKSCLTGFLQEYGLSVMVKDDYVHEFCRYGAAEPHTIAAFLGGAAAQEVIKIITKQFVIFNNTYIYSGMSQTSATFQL
UHRF1 MBD2 ctr – UHRF1 methylated DNA binding inhibitors, primary screen, counter-screen for MBD2 inhibitor project, biochemical, TR-FRET, human UHRF1, single concentration | AID 687016, 2013 | E3 ubiquitin-protein ligase UHRF1 (Homo sapiens), Q96T88 | UHRF1 binding to methylated oligo | 370,000 tested, 0.75% active | inhibition, % at 4.4 µM; in the data active means inhibition above about 21%;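 further: UHRF1 SRA domain binding a hemimethylated CpG hairpin DNA probe; 0% = median of test compound wells and 100% = reference inhibitor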
LEDGF integ inh – blockers of LEDGF/p75-dependent integrase strand transfer – biochemical, TR-FRET, high throughput, primary screen; HIV-1 integrase (with human LEDGF/p75); TR-FRET IN-LEDGF/p75 DNA integration, Eu/Cy5; inhibition, % at 3.7 µM; 370,000 tested, 0.64% active; AID 743269, 2014;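 active means inhibition above the screen-wide mean plus 3 SD, cut at about 13% in these data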;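 further: signal is the Cy5 over europium emission ratio at 671 and 618 nm; 0% = plate median of compound wells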
Rin1-Abl PPI inh – inhibitors of Rin1-Abl protein binding, primary screen, biochemical, TR-FRET; 360,000 tested, 0.4% active; Tyrosine-protein kinase ABL1 (Homo sapiens) + Ras and Rab interactor 1 (Homo sapiens), …; inhibition, % at 7.35 µM; in the data active means inhibition above about 5%, passing the limit was not always enough
proKLK7 act – proKLK7 zymogen activators, primary screen, biochemical, fluorescence intensity; Kallikrein-7 (Homo sapiens), P49862; purified proKLK7, EDANS-DABCYL substrate fluorescence; 100% is mature enzyme control, 0% vehicle; activation, % at 7 µM; 370,000 tested, 0.9% active;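 active means activation above the mean of all tested compounds plus 3 SD, computed per campaign excluding outliers beyond control limits, cut at about 13% in these data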
MBD2 DNA inh – inhibitors of MBD2 binding to methylated DNA, primary screen, biochemical, TR-FRET, DNA-binding domain, human | Methyl-CpG-binding domain protein 2 (Homo sapiens), Q9UBB5 | AID 686964, 2013 | inhibition, % at 4.4 µM | MBD2 binding to methylated oligonucleotide | 370,000 tested, 0.31% active; in the data active means inhibition above about 13%
IN multimer act – HIV-1 IN multimer formation enhancers, counter-screen for LEDGF/p75 integration inhibitor project, biochemical, TR-FRET | shares compounds with LEDGF integ inh | TR-FRET HIV-1 integrase multimerization | activation, % at 7.7 µM | 2,000 tested, 17% active; in the data active means activation above about 8.9%
TRFRET interf – TR-FRET optical interference artefacts, confirmation, artefact control for LEDGF/p75-dependent integration inhibitor project, biochemical, HIV-1 IN multimerization; inhibition, % at 7.7 µM; AID 1053135, 2014; 2,000 tested, under 10 active; shares compounds with LEDGF integ inh; TR-FRET optical interference counterscreen;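 active means inhibition above the mean over all tested compounds plus 3 SD, which no compound reached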;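 further: 0% = integrase with antibodies and DMSO and 100% = antibodies without integrase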
LEDGF integ conf – inhibitors of HIV-1 IN-LEDGF/p75 DNA integration, confirmation, biochemical, TR-FRET; shares compounds with LEDGF integ inh; TR-FRET LEDGF/p75-dependent HIV-1 integration; inhibition, % at 3.7 µM; 2,000 tested, 36% active; AID 1053136, 2014; in the data active means inhibition above about 14%
* hit, by the source's call. Shown are actives, neighbours in structure and some others; about 3.1% of the full set was active somewhere.

What do the screens show for `O=C(NCc1ccc(F)cc1)c1noc2c1CCCC2`?
Neddylation inh: inactive; Rin1-Abl PPI inh: -2

How did CCCCC(=O)Nc1cccc(NC(=O)CC)c1 do in these assays?
Neddylation inh: inactive; UHRF1 MBD2 ctr: 2; LEDGF integ inh: 25*; Rin1-Abl PPI inh: -4; proKLK7 act: 0; MBD2 DNA inh: 7; IN multimer act: 6; TRFRET interf: -32; LEDGF integ conf: 1

How did Nn1cnnc1N/N=C\c1ccc(-c2ccccc2[N+](=O)[O-])o1 do in these assays?
Neddylation inh: inactive; UHRF1 MBD2 ctr: 11; LEDGF integ inh: 38*; Rin1-Abl PPI inh: -4; proKLK7 act: -1; MBD2 DNA inh: -3; IN multimer act: 2; TRFRET interf: -9; LEDGF integ conf: 1

What do the screens show for `O=C(CN1CCN(c2ccc(Cl)cc2)CC1)Nc1cccc(F)c1`?
Neddylation inh: inactive; UHRF1 MBD2 ctr: -1; LEDGF integ inh: 32*; Rin1-Abl PPI inh: -2; proKLK7 act: 0; MBD2 DNA inh: -3; IN multimer act: 0; TRFRET interf: -1; LEDGF integ conf: -4

How did COc1cccc(NC2=C(NCCO)C(=O)c3ccccc3C2=O)c1 do in these assays?
Neddylation inh: inactive; UHRF1 MBD2 ctr: -12; LEDGF integ inh: 7; Rin1-Abl PPI inh: -5; proKLK7 act: 1; MBD2 DNA inh: -18

How did CC(C)(C)C(=O)OC12CCCN(C1)/C(=C/c1cccnc1)C2 (configuration not stated) do in these assays?
UHRF1 MBD2 ctr: 3; LEDGF integ inh: 5; proKLK7 act: 0; MBD2 DNA inh: -1

What do the screens show for `CC(=O)c1cccc(NC(=O)Nc2ccc3c(c2)OCO3)c1`?
Neddylation inh: inactive; UHRF1 MBD2 ctr: -4; LEDGF integ inh: -2; Rin1-Abl PPI inh: -1; proKLK7 act: 0; MBD2 DNA inh: -1

What do the screens show for `O=C1C(=NO)CCc2ccccc21`?
Neddylation inh: inactive; UHRF1 MBD2 ctr: -1; LEDGF integ inh: 29*; Rin1-Abl PPI inh: -1; proKLK7 act: -1; MBD2 DNA inh: -7; IN multimer act: 3; TRFRET interf: -11; LEDGF integ conf: 26*

What do the screens show for `COc1ccccc1COC(=O)N/C=C/c1ccco1`?
Neddylation inh: inactive; UHRF1 MBD2 ctr: 6; LEDGF integ inh: 14*; Rin1-Abl PPI inh: 1; proKLK7 act: 0; MBD2 DNA inh: 1; IN multimer act: -1; TRFRET interf: 4; LEDGF integ conf: 17*

Results for N#Cc1nc(-c2cccs2)oc1NCc1ccco1 ?
UHRF1 MBD2 ctr: -4; LEDGF integ inh: 12; Rin1-Abl PPI inh: -1; proKLK7 act: 8; MBD2 DNA inh: -5

Results for COc1ccc(CCNC(=O)c2cc(Cl)nc3ccccc23)cc1 ?
Neddylation inh: inactive; UHRF1 MBD2 ctr: 0; LEDGF integ inh: 15*; Rin1-Abl PPI inh: -1; proKLK7 act: 0; MBD2 DNA inh: -2; IN multimer act: 1; TRFRET interf: -3; LEDGF integ conf: -8
